Experimental data reported in the supplement of paper PMC10849652.
About 8,800 targets were measured; listed, in parts, are those with a hit and a random draw of the rest. About 0.5% of all pairs of compound and target were hits.

Key:
Test in all cases: log2 fold change, soluble protein after heating vs DMSO (PISA); higher = thermal stabilisation; K562 lysate, 10 uM; active = over 0.2 and 3.5 SD of the protein, either way, in both replicates (recomputed)
[1] = compound: C#Cc1cccc(Nc2ncnc3cc(OCCOC)c(OCCOC)cc23)c1 [erlotinib]
Summary of the method: (§1)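 K562 pellets were dounce-homogenised in PBS pH 7.4 containing 1 mM MgCl2, and the crude extract, at 1 mg/mL protein, was exposed to 10 μM compound for 30 min. Aliquots were heated for 3 min across 48°C-58°C, pooled, brought to 0.5% NP-40 at 4°C and spun at 21,000xg for 90 min, with the supernatant taken as soluble protein. TMTpro 16plex LC-MS/MS with equalised channel sums quantified that protein. Values are log-two fold changes in thermal stability relative to solvent controls, taken from duplicates.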

[2] = compound: C/C(=N\NC(=O)C1=CC(=CC=C1)S(=O)(=O)N2CCOCC2)/C3=C(C=CC(=C3)Cl)O
Summary of the method: as §1

[3] = compound: C1=CC(=CC=C1C2=NC3=C(N2)C=C(C=C3)C(=O)N)OC4=CC=C(C=C4)Cl
Summary of the method: as §1

[4] = compound: C1=CC2=C(C=CC(=C2)/C=C\3/C(=O)NC(=NCC4=CC=CS4)S3)N=C1
Summary of the method: as §1

[5] = compound: C1=CC2=NC=CN=C2C=C1/C=C/3\C(=O)NC(=O)S3
Summary of the method: as §1

[6] = compound: C1=CC=C(C=C1)C2=NC(=C(N2)C3=CC=NC=C3)C4=CC(=C(C=C4)Cl)O
Summary of the method: as §1

[7] = compound: C1=CC=C2C(=C1)C3=NNC4=CC=CC(=C43)C2=O
Summary of the method: as §1

[8] = compound: C1CCN(C1)C(=O)NC2=CC=CC(=C2)NC3=NC=C(C(=N3)NCCC4=CN=CN4)Br
Summary of the method: as §1

[9] = compound: C1CN(CCC1(CC2=CC=C(C=C2)Cl)N)C3=NC=NC4=C3C=CN4
Summary of the method: as §1

[10] = compound: C1COCCN1CCN2C3=CC=CC=C3N=C2NC(=O)C4=CC(=CC=C4)[N+](=O)[O-] [IRAK-1-4 Inhibitor I]
Summary of the method: as §1

[11] = compound: C=CC(=O)N1CCC[C@@H](n2nc(-c3ccc(Oc4ccccc4)cc3)c3c(N)ncnc32)C1 [ibrutinib]
Summary of the method: as §1

[12] = compound: CC(=O)c1cnc2ccc(-c3cc(Cl)c(O)c(Cl)c3)nc2c1N[C@H]1CC[C@H](CN(C)C)CC1
Summary of the method: as §1

[13] = compound: CC(C)(C)Cn1c(N)nc2ccc(-c3[nH]c(C(C)(C)C)nc3-c3ccc(F)cc3)nc21 [ralimetinib]
Summary of the method: as §1

[14] = compound: CC(C)(O)CC(=O)NCCn1ccc2ncnc(Nc3ccc(Oc4cccc(C(F)(F)F)c4)c(Cl)c3)c21
Summary of the method: as §1

[15] = compound: CC(C)C1=C2N=C(C=C(N2N=C1)NCC3=CC=CC=C3)NCCCCCCN
Summary of the method: as §1

[16] = compound: CC1=C(C(CC(=O)N1)C2=CC=C(C=C2)C(F)(F)F)C(=O)NC3=C(C=C4C(=C3)C=NN4)F
Summary of the method: as §1

[17] = compound: CC1=C(C2=C(C=C1)C(=O)C3=CC=CC=C3N2CCCN)C
Summary of the method: as §1

[18] = compound: CC1=C(C=C(C=C1)NC(=O)C2=CC(=CC=C2)C(C)(C)C#N)NC3=CC4=C(C=C3)N=CN(C4=O)C
Summary of the method: as §1

[19] = compound: CC1=C(C=C(C=C1)NC(=O)C2=CC(=CC=C2)N(C)C)NC(=O)C3=CC=C(C=C3)O
Summary of the method: as §1

[20] = compound: CC1=CC=C(C=C1)SC2=C3C=C(SC3=CN=C2)C(=O)N
Summary of the method: as §1

Measured: log2 fold change

C18orf32 (UniProt Q8TCD1)
Chain of UniProt Q8TCD1 (Q8TCD1 whole entry, looked up): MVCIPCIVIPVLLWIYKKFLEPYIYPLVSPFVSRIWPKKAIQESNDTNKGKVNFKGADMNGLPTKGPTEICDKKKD
inactive: [1] 0.089 | [2] 0.126 | [3] 0.009 | [4] -0.06 | [5] -0.026 | [6] 0.011 | [7] 0.003 | [8] -0.049 | [9] -0.032 | [10] -0.026 | [11] 0.069 | [12] -0.014 | [13] 0.053 | [14] -0.048 | [15] -0.069 | [16] -0.078 | [17] -0.021 | [18] 0.074 | [19] -0.056 | [20] 0.032

CARS isoform 3 (UniProt P49589)
Chain of UniProt P49589 (P49589 whole entry, looked up): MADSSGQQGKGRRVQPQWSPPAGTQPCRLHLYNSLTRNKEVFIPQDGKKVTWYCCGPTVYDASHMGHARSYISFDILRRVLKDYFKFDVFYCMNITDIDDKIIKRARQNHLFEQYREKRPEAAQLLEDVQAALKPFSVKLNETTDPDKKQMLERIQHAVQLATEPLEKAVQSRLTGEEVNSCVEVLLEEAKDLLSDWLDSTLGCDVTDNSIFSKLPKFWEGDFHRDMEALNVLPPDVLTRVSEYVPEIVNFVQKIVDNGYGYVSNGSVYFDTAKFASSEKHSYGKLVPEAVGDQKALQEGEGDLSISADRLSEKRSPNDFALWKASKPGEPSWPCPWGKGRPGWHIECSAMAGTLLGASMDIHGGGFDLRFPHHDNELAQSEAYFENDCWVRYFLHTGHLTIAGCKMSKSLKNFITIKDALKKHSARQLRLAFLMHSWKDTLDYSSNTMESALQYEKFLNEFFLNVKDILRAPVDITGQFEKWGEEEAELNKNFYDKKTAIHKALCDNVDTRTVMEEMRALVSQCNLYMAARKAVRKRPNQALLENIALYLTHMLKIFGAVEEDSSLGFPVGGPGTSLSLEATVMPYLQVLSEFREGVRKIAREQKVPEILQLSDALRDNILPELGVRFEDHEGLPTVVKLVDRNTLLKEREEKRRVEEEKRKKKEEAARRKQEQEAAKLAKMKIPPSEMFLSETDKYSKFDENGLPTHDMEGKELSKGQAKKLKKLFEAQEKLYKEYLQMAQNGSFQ
inactive: [1] 0.008 | [2] -0.029 | [3] 0.018 | [4] -0.018 | [5] -0.006 | [6] 0.022 | [7] -0.032 | [8] -0.024 | [9] 0.015 | [10] 0.001 | [11] -0.012 | [12] 0.015 | [13] -0.016 | [14] 0.033 | [15] -0.016 | [16] -0.001 | [17] 0.015 | [18] -0.032 | [19] 0.009 | [20] 0.016

CBR1 (UniProt P16152)
Chain of UniProt P16152 (P16152 whole entry, looked up): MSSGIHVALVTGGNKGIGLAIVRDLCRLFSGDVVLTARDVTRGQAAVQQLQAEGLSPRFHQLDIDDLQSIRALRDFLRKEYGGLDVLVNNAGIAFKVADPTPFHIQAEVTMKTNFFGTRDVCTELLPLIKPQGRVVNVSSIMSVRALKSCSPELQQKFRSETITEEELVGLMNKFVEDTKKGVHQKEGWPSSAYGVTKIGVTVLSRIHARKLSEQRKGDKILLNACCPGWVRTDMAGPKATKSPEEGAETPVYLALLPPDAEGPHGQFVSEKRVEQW
inactive: [1] 0.011 | [2] 0.025 | [3] -0.001 | [4] 0.003 | [5] 0.016 | [6] 0.047 | [7] -0.001 | [8] -0.008 | [9] -0.006 | [10] -0.033 | [11] 0.04 | [12] -0.017 | [13] 0.009 | [14] 0.006 | [15] 0.001 | [16] -0.032 | [17] 0.045 | [18] -0.015 | [19] 0.02 | [20] -0.003

CDC40 (UniProt O60508)
Chain of UniProt O60508 (O60508 whole entry, looked up): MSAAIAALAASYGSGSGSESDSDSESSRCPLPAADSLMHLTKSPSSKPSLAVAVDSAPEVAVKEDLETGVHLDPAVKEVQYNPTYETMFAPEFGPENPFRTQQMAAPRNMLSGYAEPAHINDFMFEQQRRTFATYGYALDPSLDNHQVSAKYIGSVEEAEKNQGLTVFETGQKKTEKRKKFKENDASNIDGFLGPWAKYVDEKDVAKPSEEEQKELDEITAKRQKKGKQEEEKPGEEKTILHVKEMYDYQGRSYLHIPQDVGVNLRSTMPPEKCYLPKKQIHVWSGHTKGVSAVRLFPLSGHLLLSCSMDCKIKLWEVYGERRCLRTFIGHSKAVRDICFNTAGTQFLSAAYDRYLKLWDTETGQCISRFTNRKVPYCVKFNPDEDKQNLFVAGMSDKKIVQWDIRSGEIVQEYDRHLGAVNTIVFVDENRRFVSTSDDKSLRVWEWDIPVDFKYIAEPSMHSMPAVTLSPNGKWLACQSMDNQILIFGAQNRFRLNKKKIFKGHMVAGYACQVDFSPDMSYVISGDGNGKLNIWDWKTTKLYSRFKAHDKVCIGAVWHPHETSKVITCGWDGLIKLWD
active: [13] -0.219
inactive: [1] -0.036 | [2] -0.004 | [3] -0.009 | [4] -0.037 | [5] 0.015 | [6] -0.072 | [7] -0.059 | [8] -0.023 | [9] -0.035 | [10] 0.117 | [11] 0.02 | [12] 0.034 | [14] 0.016 | [15] -0.115 | [16] 0.084 | [17] -0.019 | [18] 0.056 | [19] 0.136 | [20] -0.028

C3 (UniProt P01024)
Chain of UniProt P01024 (P01024 whole entry, looked up): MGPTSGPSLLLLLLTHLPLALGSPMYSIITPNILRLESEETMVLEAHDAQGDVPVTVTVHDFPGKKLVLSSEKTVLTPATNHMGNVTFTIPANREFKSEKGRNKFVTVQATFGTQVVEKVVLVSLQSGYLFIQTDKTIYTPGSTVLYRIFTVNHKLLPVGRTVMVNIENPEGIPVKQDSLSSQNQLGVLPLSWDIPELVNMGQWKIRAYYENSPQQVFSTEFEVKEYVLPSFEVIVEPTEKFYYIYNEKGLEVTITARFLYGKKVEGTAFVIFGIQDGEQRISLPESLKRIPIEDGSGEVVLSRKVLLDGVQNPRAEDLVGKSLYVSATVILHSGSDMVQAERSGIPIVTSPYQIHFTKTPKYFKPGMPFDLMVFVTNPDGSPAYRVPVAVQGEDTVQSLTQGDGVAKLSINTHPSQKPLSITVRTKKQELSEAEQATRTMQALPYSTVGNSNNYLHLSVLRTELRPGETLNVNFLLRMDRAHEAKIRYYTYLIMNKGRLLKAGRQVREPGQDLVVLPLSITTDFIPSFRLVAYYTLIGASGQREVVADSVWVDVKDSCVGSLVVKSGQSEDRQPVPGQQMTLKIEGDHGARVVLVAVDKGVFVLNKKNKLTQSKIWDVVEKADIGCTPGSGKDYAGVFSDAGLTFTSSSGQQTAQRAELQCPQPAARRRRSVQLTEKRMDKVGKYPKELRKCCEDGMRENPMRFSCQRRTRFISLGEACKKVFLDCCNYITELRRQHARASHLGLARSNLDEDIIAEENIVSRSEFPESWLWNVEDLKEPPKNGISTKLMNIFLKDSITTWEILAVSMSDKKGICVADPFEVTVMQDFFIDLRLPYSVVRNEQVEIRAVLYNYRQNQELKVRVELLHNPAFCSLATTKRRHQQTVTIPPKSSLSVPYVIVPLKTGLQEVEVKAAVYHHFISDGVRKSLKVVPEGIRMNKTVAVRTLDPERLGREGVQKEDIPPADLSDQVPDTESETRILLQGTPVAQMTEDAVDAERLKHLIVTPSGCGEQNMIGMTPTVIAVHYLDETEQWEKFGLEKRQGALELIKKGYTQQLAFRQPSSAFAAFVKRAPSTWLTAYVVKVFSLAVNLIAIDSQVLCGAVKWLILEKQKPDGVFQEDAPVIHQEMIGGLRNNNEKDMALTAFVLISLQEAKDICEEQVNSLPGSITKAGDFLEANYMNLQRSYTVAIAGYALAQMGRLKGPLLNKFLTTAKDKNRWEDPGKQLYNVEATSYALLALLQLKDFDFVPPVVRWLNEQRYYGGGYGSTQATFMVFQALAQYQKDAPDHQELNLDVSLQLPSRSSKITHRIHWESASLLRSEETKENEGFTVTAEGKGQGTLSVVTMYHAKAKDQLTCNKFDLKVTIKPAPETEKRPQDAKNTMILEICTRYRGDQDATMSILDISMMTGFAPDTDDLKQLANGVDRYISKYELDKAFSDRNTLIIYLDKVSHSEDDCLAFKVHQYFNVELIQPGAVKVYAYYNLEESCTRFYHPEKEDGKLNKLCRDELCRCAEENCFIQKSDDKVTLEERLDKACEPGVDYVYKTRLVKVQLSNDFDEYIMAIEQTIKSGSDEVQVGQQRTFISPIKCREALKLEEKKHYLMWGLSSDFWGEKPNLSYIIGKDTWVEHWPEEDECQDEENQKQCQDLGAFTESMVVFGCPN
inactive: [1] 0.016 | [2] -0.031 | [3] 0 | [4] 0.004 | [5] -0.036 | [6] 0.151 | [7] -0.061 | [8] -0.042 | [9] 0.01 | [10] -0.014 | [11] -0.047 | [12] -0.011 | [13] -0.077 | [14] -0.032 | [15] 0.865 | [16] 0.243 | [17] -0.004 | [18] 0.01 | [19] 0.026 | [20] 0.001

C2CD5 isoform 3 (UniProt Q86YS7)
inactive: [1] 0.021 | [2] -0.047 | [3] 0.017 | [4] -0.024 | [5] -0.048 | [6] -0.034 | [7] -0.046 | [8] -0.045 | [9] 0.024 | [10] 0.054 | [11] -0.005 | [12] -0.026 | [13] 0.016 | [14] -0.123 | [15] 0.019 | [16] -0.018 | [17] 0.023 | [18] 0.071 | [19] -0.004 | [20] -0.068

ATP11A (UniProt P98196)
inactive: [1] -0.003 | [2] -0.067 | [3] -0.033 | [4] -0.011 | [5] -0.022 | [6] 0.016 | [7] 0.102 | [8] -0.005 | [9] -0.015 | [10] 0.087 | [11] -0.02 | [12] 0.091 | [13] 0.122 | [14] -0.046 | [15] -0.017 | [16] -0.019 | [17] -0.065 | [18] -0.006 | [19] -0.074 | [20] 0.02

C1orf112 (UniProt Q9NSG2)
Chain of UniProt Q9NSG2 (Q9NSG2 whole entry, looked up): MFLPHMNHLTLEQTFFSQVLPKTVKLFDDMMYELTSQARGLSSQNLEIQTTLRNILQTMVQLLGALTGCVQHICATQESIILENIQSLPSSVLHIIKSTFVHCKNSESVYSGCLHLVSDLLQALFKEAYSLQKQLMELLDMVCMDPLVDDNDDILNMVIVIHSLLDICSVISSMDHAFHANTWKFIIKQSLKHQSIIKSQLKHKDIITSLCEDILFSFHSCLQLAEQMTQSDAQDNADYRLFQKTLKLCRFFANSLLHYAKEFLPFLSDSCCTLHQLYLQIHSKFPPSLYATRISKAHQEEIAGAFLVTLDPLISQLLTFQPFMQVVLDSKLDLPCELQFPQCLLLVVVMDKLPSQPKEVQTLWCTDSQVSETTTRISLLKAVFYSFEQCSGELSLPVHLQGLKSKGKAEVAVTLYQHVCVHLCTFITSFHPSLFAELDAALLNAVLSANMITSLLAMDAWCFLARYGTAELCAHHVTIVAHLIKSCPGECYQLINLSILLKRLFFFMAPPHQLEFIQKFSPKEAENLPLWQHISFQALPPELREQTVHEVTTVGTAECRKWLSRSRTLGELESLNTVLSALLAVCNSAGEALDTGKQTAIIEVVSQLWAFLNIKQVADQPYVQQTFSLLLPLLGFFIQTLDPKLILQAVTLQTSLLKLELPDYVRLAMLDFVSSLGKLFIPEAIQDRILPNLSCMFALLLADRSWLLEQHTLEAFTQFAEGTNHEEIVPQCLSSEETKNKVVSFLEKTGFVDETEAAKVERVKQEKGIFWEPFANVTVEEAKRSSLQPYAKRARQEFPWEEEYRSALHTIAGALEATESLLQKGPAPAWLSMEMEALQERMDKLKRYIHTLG
inactive: [1] -0.053 | [2] 0.015 | [3] 0.079 | [4] -0.008 | [5] -0.057 | [6] 0.026 | [7] 0 | [8] -0.046 | [9] 0.054 | [10] -0.034 | [11] 0.014 | [12] 0.038 | [13] 0.022 | [14] -0.061 | [15] 0.017 | [16] 0.067 | [17] -0.085 | [18] -0.029 | [19] 0.036 | [20] 0.091

CAPNS1 (UniProt P04632)
Chain of UniProt P04632 (P04632 whole entry, looked up): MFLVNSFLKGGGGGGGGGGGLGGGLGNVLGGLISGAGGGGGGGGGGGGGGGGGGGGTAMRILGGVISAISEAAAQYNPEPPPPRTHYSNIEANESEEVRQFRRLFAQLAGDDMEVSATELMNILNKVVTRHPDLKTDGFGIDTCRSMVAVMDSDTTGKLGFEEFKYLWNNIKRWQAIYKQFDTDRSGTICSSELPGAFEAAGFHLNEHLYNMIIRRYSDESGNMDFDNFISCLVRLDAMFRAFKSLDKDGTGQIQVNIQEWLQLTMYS
inactive: [1] -0.066 | [2] 0.001 | [3] -0.023 | [4] 0.025 | [5] 0.006 | [6] -0.008 | [7] 0.082 | [8] -0.007 | [9] -0.039 | [10] -0.005 | [11] 0.076 | [12] 0.002 | [13] 0.035 | [14] -0.007 | [15] -0.015 | [16] 0.006 | [17] 0.053 | [18] 0 | [19] -0.025 | [20] 0.01

CEPT1 (UniProt Q9Y6K0)
inactive: [1] 0.025 | [2] -0.005 | [4] 0.035 | [5] 0.032 | [6] -0.023 | [7] -0.015 | [8] 0 | [9] 0.081 | [10] 0.072 | [11] 0.011 | [12] 0.061 | [13] 0.009 | [14] -0.003 | [15] 0.032 | [16] 0.004 | [17] -0.008 | [18] 0.026 | [19] 0 | [20] 0.024
active: [3] -0.216

CARD9 (UniProt Q9H257)
inactive: [1] 0.035 | [2] -0.024 | [3] -0.029 | [4] -0.02 | [5] -0.024 | [6] -0.009 | [7] 0.033 | [8] 0.015 | [9] -0.003 | [10] 0.017 | [11] -0.034 | [12] 0.037 | [13] 0.014 | [14] -0.029 | [15] 0.019 | [16] -0.022 | [17] -0.027 | [18] -0.005 | [19] -0.008 | [20] -0.038

CBX1 (UniProt P83916)
Chain of UniProt P83916 (P83916 whole entry, looked up): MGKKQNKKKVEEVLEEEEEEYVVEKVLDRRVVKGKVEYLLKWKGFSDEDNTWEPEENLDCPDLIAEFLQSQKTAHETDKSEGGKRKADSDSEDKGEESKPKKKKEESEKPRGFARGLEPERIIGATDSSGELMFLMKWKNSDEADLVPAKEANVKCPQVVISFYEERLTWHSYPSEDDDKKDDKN
inactive: [1] -0.012 | [2] -0.158 | [3] -0.012 | [4] -0.006 | [5] 0.03 | [6] -0.017 | [7] 0.017 | [8] 0.008 | [9] 0.03 | [10] 0.029 | [11] -0.002 | [12] 0.021 | [13] -0.006 | [14] -0.023 | [15] -0.039 | [16] -0.033 | [17] -0.024 | [18] 0.007 | [19] -0.003 | [20] -0.046

CARHSP1 (UniProt Q9Y2V2)
Chain of UniProt Q9Y2V2 (Q9Y2V2 whole entry, looked up): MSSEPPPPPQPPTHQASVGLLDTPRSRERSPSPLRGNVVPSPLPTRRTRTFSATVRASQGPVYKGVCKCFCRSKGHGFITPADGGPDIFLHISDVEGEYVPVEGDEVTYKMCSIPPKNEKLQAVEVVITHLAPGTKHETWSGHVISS
inactive: [1] 0.011 | [2] 0.022 | [3] -0.033 | [4] -0.06 | [5] 0.006 | [6] -0.026 | [7] 0.027 | [8] 0.01 | [9] 0.011 | [10] 0.024 | [11] 0.053 | [12] 0.021 | [13] -0.024 | [14] -0.032 | [15] 0.017 | [16] -0.029 | [17] 0.006 | [18] 0.014 | [19] 0.009 | [20] -0.008

CANX isoform 2 (UniProt P27824)
inactive: [1] 0.007 | [2] -0.027 | [3] 0.048 | [4] 0.004 | [5] 0 | [6] -0.007 | [7] -0.042 | [8] 0 | [9] 0.013 | [10] 0.003 | [11] -0.046 | [12] -0.009 | [13] -0.029 | [14] 0.003 | [15] 0.007 | [16] 0.001 | [17] -0.004 | [18] 0.011 | [19] 0.029 | [20] -0.025

CCNY (UniProt Q8ND76)
inactive: [1] -0.082 | [2] -0.033 | [3] 0.041 | [4] -0.037 | [5] 0.052 | [6] 0 | [7] 0.168 | [8] -0.016 | [9] -0.032 | [10] 0.063 | [11] 0 | [12] -0.013 | [13] -0.046 | [14] -0.099 | [15] 0.014 | [16] -0.036 | [17] 0.023 | [18] 0.063 | [19] 0.078 | [20] 0.001

CHD1L (UniProt Q86WJ1)
inactive: [1] -0.017 | [2] 0.007 | [3] -0.028 | [4] 0.036 | [5] 0.031 | [6] -0.014 | [7] -0.054 | [8] -0.012 | [9] 0.013 | [10] 0.003 | [11] -0.032 | [12] 0.03 | [13] 0.024 | [14] -0.011 | [15] -0.001 | [16] 0.008 | [17] -0.043 | [18] 0.029 | [19] 0.061 | [20] 0.019
